# ChEMBL document CHEMBL4513216, “Probing the Open Global Health Chemical Diversity Library for Multistage-Active Starting Points for Next-Generation Antimalarials” (ACS Infect Dis, 2020)
# In all, about 69,000 compounds went through this assay and about 8,600 (12%) showed an effect of 50% or more. The entries come from a sample that favours strong results as a whole.
# Test system: Plasmodium berghei
# Test: Screen against P. berghei liver stage (PbLuc), transformed with Luciferase, at 10uM
# Assay type: functional, HepG2
# Conditions: tested at 10 uM
row,Compound,INHIBITION
1,Cc1cc(C[S+]([O-])CC(=O)NCc2cccc(Cl)c2)no1 (stereo unspecified),49.8%
2,COCCN1CCc2ccccc2NCCC1=O,16.9%
3,c1cncc(C2CC3(CCN(c4cnccn4)CC3)c3ccccc32)c1 (stereo unspecified),54.1%
4,COc1ncccc1C(=O)NCCn1nc(C)ccc1=O,3.68%
5,COc1ccc(OC)c(C2CCN(C(=O)C3CCS(=O)(=O)CC3)C2)c1 (stereo unspecified),40.5%
6,CN(c1ccc(C(=O)NCCCN2CCCCC2)c(Cl)c1)S(C)(=O)=O,70.4%
7,CCn1cc(-c2nn3c(C(F)(F)F)nnc3s2)c(C)n1,4.12%
8,CN1CCN(C2CCN(Cc3noc(C(C)(C)C)n3)CC2)C1=O,-21.5%
9,COCCNC(=O)C(C)N1CCN(C)CC1 (stereo unspecified),4.41%
10,O=C(c1ccc(Cn2cnnn2)cc1)N1CCC(c2ccncc2)CC1,-23%
11,CCC1CN(C(=O)c2cccc(OCc3cscn3)c2)CCO1 (stereo unspecified),32.025%
12,FC(F)(F)c1ccc(CNC[C@H]2COCc3nc4cccnc4n32)cc1,39.3%
13,Cc1csc(C2CCCCN2C(=O)c2cc(C3CC3)[nH]n2)n1 (stereo unspecified),13.6%
14,CC(C)Cn1cncc1CNC(=O)c1cccc(CC2CCNCC2)c1,42.3%
15,NCCc1nc(N[C@@H](CO)c2ccccc2)c2ccccc2n1,31.9%
16,O=C1CC2(CCN(Cc3ccncc3)C2)CN1c1ccc2c(c1)OCO2 (stereo unspecified),31.1%
17,Cc1cc(C(=O)N2CCC3(CC2)CC(c2cccnc2)C(=O)N3C)no1 (stereo unspecified),-36.5%
18,Cc1c[nH]nc1C1CCN(S(=O)(=O)N(C)C)C1 (stereo unspecified),-9.32%
19,Fc1cnc(N2CCCC3(CN(Cc4ccncc4)CCO3)C2)nc1 (stereo unspecified),1.71%
20,COc1ccc(C(N)=O)cc1NCc1noc(-c2ccsc2)n1,9.06%
21,N#Cc1cc2cc(Cl)cnc2nc1O,-26.3%
22,COCC(O)CN1CCC(=O)N(Cc2ccco2)Cc2ccccc21 (stereo unspecified),24.5%

row,Compound,INHIBITION
1,COc1ccc2c(c1)C(=O)NC1(CC2)CCN(Cc2ccccc2)C1 (stereo unspecified),41.3%
2,CN(C)CC(=O)N1CC2(CCN(S(=O)(=O)c3ccccc3)C2)C1,-25.8%
3,Cc1oc2c(c1C(=O)N1C[C@H](O)[C@]3(CCCO3)C1)CCCC2,3.95%
4,CSc1ccccc1C(=O)Nc1ccc(OC2CCN(C)CC2)cc1,11.8%
5,Cc1c(NC(=O)CN2CCC(Oc3cnccn3)CC2)cnn1C,0.696%
6,O=C([C@H]1C[C@H]2OCC[C@H]2N(Cc2ccccn2)C1)N1CCCCO1,5.44%
7,Cn1ccnc1CN1CCCC(CCc2ccc(F)c(F)c2)C1 (stereo unspecified),37.7%
8,Cc1cnn(CC(C)NCc2ccc(OCc3ccncc3)cc2)c1 (stereo unspecified),54.6%
9,Cc1cc(C)n(CCC(=O)N2CCC(c3nc(C)no3)CC2)n1,47.4%
10,N[C@@H]1CC[C@H](C(=O)NCCc2nc(-c3ccccc3)cs2)C1,-9.2%
11,c1cncc(CN2CCC3(COCCN(C4CCOCC4)C3)C2)c1 (stereo unspecified),17.5%
12,CC[C@H]1CN(C(=O)c2cnc(N3CCN(C)CC3)nc2C)CC[C@@]1(C)O,1.93%
13,Cn1ncc2c(=O)[nH]c(CN3CCCC3Cc3ccc(F)cc3)nc21 (stereo unspecified),-5.07%
14,Cc1cccnc1NCCNC(=O)c1cnc(-c2cccs2)nc1O,14.9%
15,O=C(c1cscn1)N1C[C@@H](Oc2cccnc2)[C@H]2OCCC[C@H]21,2.58%
16,O=C(c1ncccn1)N1CCC[C@]2(C[C@@H](Oc3ncccc3F)CO2)C1,-2.17%
17,CC(C)(O)CCc1cccc(C(=O)NCc2cnn3cccnc23)c1,54.5%
18,CCC[C@H]1CN(CCS(C)(=O)=O)C[C@@H]1NC(=O)c1ccccc1F,-30.2%
19,CCCN(CCC)Cc1nnsc1Cl,10.8%
20,Cc1ccc(N2CCCN(C(=O)CC3CCCO3)CC2)nn1 (stereo unspecified),35.3%
21,COc1ccc(C2=CN=C(C(F)(F)F)CC2N)cc1 (stereo unspecified),-0.371%
22,O=C(NCC1(O)CCC1)c1c(O)cc(F)cc1F,59.5%

row,Compound,INHIBITION
1,Cc1cnn(CC2CN(CC(=O)Nc3cccnc3)CCO2)c1 (stereo unspecified),67.5%
2,Cc1cc(C)n(C2CCCN(C(=O)CCNc3ncccn3)C2)n1 (stereo unspecified),41.5%
3,Cc1cc(C(=O)N2CCO[C@H]3[C@H](OCCN(C)C)CC[C@@H]32)c(C)[nH]1,24.3%
4,CCCSc1nn(CCN(C)C)c2nc3sc(C)c(CC)c3c(=O)n12,88.1%
5,NC(=O)c1ccc(NC(=O)Cn2cc(-c3ccccc3)ncc2=O)cc1,26.8%
6,CCN1CCN(CCCNC(=O)NC(C)c2nncn2C)CC1 (stereo unspecified),40%
7,Cc1nn(C)c(N(C)C)c1CNCc1cccnc1N(C)C,-17.4%
8,O=C(NCCC1CN(C2CCCC2)CCO1)c1c[nH]c(=O)[nH]c1=O (stereo unspecified),8.08%
9,COc1ccccc1C1SCC(=O)Nc2c1c(=O)[nH]n2C1CCOCC1 (stereo unspecified),39.3%
10,CN1CCN(Cc2cccnc2)C2(CCN(Cc3ccoc3)C2)C1=O (stereo unspecified),-24.9%
11,CN(C)S(=O)(=O)N1CCC2(CC1)CC(OCC1CC1)CO2 (stereo unspecified),28.2%
12,CC(C)C(=O)NS(=O)(=O)c1ccc(F)c(C(F)(F)F)c1,0.825%
13,Cc1cc(NC(=O)N(Cc2ccc(C#N)cc2)C(C)C)no1,6.33%
14,CCCN1CCC2(Cc3ccccc3NC2=O)C1 (stereo unspecified),36.2%
15,Cc1nc(C)n(CC2CN(CC(=O)Nc3ccncc3)CCO2)n1 (stereo unspecified),64.1%
16,CN1CCN(Cc2cccnc2)C2(CCN(C3CCOCC3)C2)C1=O (stereo unspecified),-33.9%
17,Cn1ncc(NC(=O)Cn2ccc(-c3ccc(F)cc3)n2)n1,52.2%
18,CCn1nc(C)c2ncnc(NCCN3CCOCC3)c21,21.7%
19,c1ccc(N2CCC(c3ccncc3)CC2)cc1,65.2%
20,COc1ccc(CN2CCC3(CC2)CC(c2cccnc2)CO3)cc1 (stereo unspecified),15.4%
21,OCC1(CCOc2ccccc2)CCCN(c2ccc(Cl)cn2)C1 (stereo unspecified),83.3%
22,COCCN1C(=O)CCC12CCN(c1ncc(F)cn1)CC2,14.1%
